Assay outcomes deposited in PubChem BioAssay by National Center for Advancing Translational Sciences (NCATS).
A selection: hits, their analogues and other compounds. The true share with any hit is near 7.5%.
SMN2 splice up: enhancers of SMN2 splice variant expression; HEK293 SMN2-luciferase splicing reporter, luminescence, 30-36 h; Potency, µM (highest dose often 46.1 µM), without a hit: at the highest dose activity change, positive = activation, usual class: activators; actives 2.8% (n = 210,000); AID 1458; note: % of control where 0% means no effect; nearly all actives have a fitted effect of over 55% in size
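qHTS luciferase splicing reporter: luminescence rises when SMN2 exon 7 is included in transfected HEK293 cells. Compound exposure lasted 30-36 h at 37C, with 4.5 mM final sodium butyrate as control, followed by a ONE-Glo read.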
KinaseGlo FLuc: Kinase-Glo luciferase inhibition (counter-screen); AID 1379; Kinase-Glo luciferase, ATP luminescence, 8 min; Potency, µM (titrated, usually from 38.3 µM), inactives show at the top dose activity change, negative = inhibition, hits mostly inhibitors; actives 0.28% (n = 200,000); note: % is set by controls: 0 for no effect and ±100 for the full control effect; nearly all actives have a fitted effect of over 60% in size
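Recombinant Kinase-Glo luciferase, 10 uM ATP (linear range), luciferin; imidazole pH 7.2 / KCl / MgCl2 / Tween / BSA buffer; 8 min RT; luminescence.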
FLuc counter: inhibits or activates purified firefly luciferase, miR-21 counter-screen | P08659 | Potency, µM (highest dose often 57.5 µM), without a hit: at the top dose activity change, negative = inhibition, most hits filed as inhibitors | actives 6.9% (n = 360,000) | purified FLuc, Km substrates, luminescence inhibition | AID 588342;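 note: plate controls were vehicle for no effect and reference inhibitor for full effect; nearly all actives have a fitted effect of over 55% in size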
Target sequence (P08659 whole entry, looked up): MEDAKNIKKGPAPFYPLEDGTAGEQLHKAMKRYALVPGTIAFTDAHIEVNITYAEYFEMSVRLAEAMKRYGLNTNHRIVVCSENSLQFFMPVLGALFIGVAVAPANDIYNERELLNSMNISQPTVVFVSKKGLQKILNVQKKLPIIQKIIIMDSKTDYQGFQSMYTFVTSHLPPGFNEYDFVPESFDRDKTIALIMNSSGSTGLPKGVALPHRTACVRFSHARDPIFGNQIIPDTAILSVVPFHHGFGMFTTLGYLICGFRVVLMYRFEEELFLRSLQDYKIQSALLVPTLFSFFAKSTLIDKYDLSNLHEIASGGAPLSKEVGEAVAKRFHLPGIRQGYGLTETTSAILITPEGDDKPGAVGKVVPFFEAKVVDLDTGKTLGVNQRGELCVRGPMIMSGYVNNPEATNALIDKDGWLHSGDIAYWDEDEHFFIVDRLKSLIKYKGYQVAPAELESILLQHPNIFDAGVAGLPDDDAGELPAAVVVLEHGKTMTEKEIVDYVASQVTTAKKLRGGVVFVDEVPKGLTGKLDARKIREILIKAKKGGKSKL
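Purified P. pyralis luciferase, 10 nM final, with Km-level 10 uM D-luciferin and 10 uM ATP in 50 mM Tris acetate pH 7.5, 10 mM Mg acetate, 0.01% Tween-20, 0.05% BSA; 6-point qHTS titration about 60 µM downward; luminescence read.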
ELG1 genotox: genotoxicity induction in ELG1-luciferase HEK293T cells | Potency, µM (highest dose often 46 µM), inactives show at the top dose activity change, positive = activation, hits mostly activators | actives 1.3% (n = 330,000) | HEK293T ELG1-luciferase reporter, luminescence, 16 h; note: % of control where 0% means no effect; nearly all actives have a fitted effect of over 60% in size
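Luminescence read-out: rising ELG1-luciferase signal, reflecting elevated ELG1 protein under genetic stress, flags genotoxic compounds. Cells were treated for 16 hr at 37 °C before ONE-Glo detection.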
Rab9 promoter act: activates the Rab9 promoter; Huh7 Rab9 promoter-luciferase reporter, luminescence, 24 h; Potency, µM (titrated, usually from 9.22 µM), without a hit: at the highest dose activation, negative = inhibition, hits mostly activators; actives 2.8% (n = 320,000); note: % of control where 0% means no effect; nearly all actives have a fitted effect of over 60% in size
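Cells were plated at 1500 per well in reduced-serum medium with 10% FBS and left 2 h. Compound in DMSO was then added for 24 h at 37 °C. Reporter signal was read by luminescence after 10 min with luciferase detection reagent.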
NPC1 promoter act: activators of NPC1 promoter; Huh7 NPC1 promoter luciferase reporter, 24 h; Potency, µM (titrated, usually from 9.22 µM), inactives show at the top dose activation, hits mostly activators; actives 2.4% (n = 320,000); AID 485313; note: % of control where 0% means no effect; nearly all actives have a fitted effect of over 60% in size
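Readout is luciferase luminescence, reflecting NPC1 promoter activation in stably transfected Huh7 cells after 24 h compound exposure at 37 °C in reduced-serum medium with 10% FBS.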
The depositor's hits bear a star; u = inconclusive; x = no result given; [ ] = another dose, or the depositor's remark. Calls come from the whole dose curve; as a rule, active = well fitted curve in the direction sought with a large enough effect; inconclusive = small, poorly fitted or top-dose-only effect, or another doubt; inactive = no such curve, though single readings can be large; an effect the other way counts as inactive or inconclusive. Potency is the fitted concentration of half-maximal effect.

SMILES	SMN2 splice up	KinaseGlo FLuc	FLuc counter	ELG1 genotox	Rab9 promoter act	NPC1 promoter act
O=C(Nc1ccncc1)Nc1ccncc1	-2%	1%	0%	7%	-13%	-8%
CN(C(=O)c1cc2c(s1)-c1ccc(Cl)cc1SC2)c1cccc(C(F)(F)F)c1	5%	x	3%	x	x	x
O=[N+]([O-])c1cccc(N/N=C/c2ccc(N3CCOCC3)cc2)c1	x	x	11µM*	u	3.2µM*	2.8µM*
Cc1ccccc1-c1nc2sc3c(c2c(=O)o1)CCC3	33%	-17%	2.4µM*	3%	4%	-2%
CCOc1ccccc1C(=O)Nc1nc2c(s1)CC(C)CC2 (stereo not given)	x	x	2.7µM*	x	x	x
N#Cc1ccccc1NC(=O)COc1ccc2c(c1)OCO2	x	x	21µM*	u	3.5µM*	4µM*
Cc1ccc(NC(=O)CSc2nc(-c3ccco3)cc(C(F)(F)F)n2)cc1	-40%	x	3%	x	x	x
Cc1cccc(Nc2nc(-c3ccc(F)cc3)cs2)n1	x	x	5.4µM*	u	3.5µM*	3.5µM*
Oc1ccc(Br)cc1/C=N/N1CCN(Cc2ccccc2)CC1	-18%	2%	u	3%	3%	15%
CCOc1ccc(C(=O)NCC(c2ccc3c(c2)OCO3)N2CCN(C)CC2)cc1 (stereo not given)	x	x	-2%	x	x	x
CCN(CC)S(=O)(=O)c1cc(C(=O)Oc2cccc(-c3cnc4ccccc4n3)c2)ccc1OC	13µM*	-2%	-17%	10%	u	u
O=C(c1cccc(F)c1)N1CCC(c2c[nH]c3ccccc23)(c2c[nH]c3ccccc23)CC1	0%	x	6%	x	x	x
C/C(=N/Nc1nc(-c2ccccc2)cc(-c2ccccc2)n1)c1ccc(N)cc1	u	-1%	5.4µM*	-4%	-9%	0%
COc1ccc(C(=O)COc2ccc(F)cc2)c(O)c1	x	x	13µM*	u	u	3.2µM*
O=[N+]([O-])c1nn(-c2ccc3c(c2)OCCO3)n(O)c1=NC1CCCCCC1	-5%	-2%	17µM*	u	u	19%
O=C(/C=C/c1ccc(OC2CSC2)cc1)c1ccc(Cl)cc1	5%	-2%	11µM*	6%	0%	-4%
CCOC(=O)CN(C)C(=O)CCc1nnc(-c2ccc(-c3ccccc3)cc2)o1	x	x	u	4%	22%	17%
O=[N+]([O-])c1cccc(-c2csc(N/N=C/c3cccc(O)c3)n2)c1	10%	10%	u	1%	8%	2%
Cc1ccc(C(=O)Nc2ccccc2C(=O)N2CCCCCC2)cc1	x	x	-16%	-1%	0%	1%
COCCNC(=O)c1cc(-c2ccc(-c3ccccc3)cc2)nc2ccccc12	x	x	-1%	-14%	12%	0%
CCc1ccc(NC(=O)c2ccc3c(O)c(S(=O)(=O)c4ccc(Cl)cc4)c(=O)[nH]c3c2)cc1	x	x	7.6µM*	x	x	x
COc1ccc(N2C(=O)C(Cl)=C(Nc3ccccc3OC)C2=O)cc1	-33%	3%	24µM*	1%	-7%	2%
CCCOc1ccc(N2C(=O)CC(SCC(N)C(=O)OCC)C2=O)cc1 (stereo not given)	x	x	4%	-1%	0%	-3%
COc1cccc(C(=O)Nc2nnc(-c3ccccc3)s2)c1	x	x	4.8µM*	u	1.6µM*	1.4µM*
Cc1cc(/C=C2/C(=N)N3C(c4ccccc4)=CSC3=NC2=O)c(C)n1-c1ccccc1	6%	-1%	2.4µM*	-1%	12%	16%
SMILES	SMN2 splice up	KinaseGlo FLuc	FLuc counter	ELG1 genotox	Rab9 promoter act	NPC1 promoter act
O=C(COC(=O)c1cccs1)NC1CCCC1	x	x	u	7%	-4%	-3%
COc1ccc(CCNC(=O)c2c(O)nc3c(C)cccn3c2=O)cc1	u	x	5%	x	x	x
O=C(c1ccccc1)c1cccc(NC(=O)c2ccc(Br)o2)c1	4%	12%	24µM*	4%	u	3%
Cc1cc(C)n2nc(C(=O)OCC(=O)c3cc(C)n(CC4CCCO4)c3C)nc2n1 (stereo not given)	6%	6%	-17%	-1%	-4%	1%
COc1ccc(/C=C2\CCOC2=O)cc1	-15%	-3%	-18%	1%	13%	10%
C/C(=N\NC(=O)C(C)Sc1ccccc1)c1ccc([N+](=O)[O-])cc1 (stereo not given)	x	x	5%	-2%	-7%	-3%
CCCC(=O)Nc1cnc(NC(=O)c2cccc(F)c2)cc1C	2µM*	7.1µM*	9.5µM*	0.46µM*	0.63µM*	0.45µM*
COc1ccccc1C(=O)Nc1nc2ccc(S(C)(=O)=O)cc2s1	1%	-4%	u	10%	u	27%
COCCn1c(SCC(=O)NC(C)c2ccc(F)cc2)nc2ccccc21 (stereo not given)	x	x	1%	-3%	-5%	2%
Cc1ccc(OCC(=O)Nc2ccon2)c([N+](=O)[O-])c1	x	x	8.5µM*	10µM*	3.2µM*	3.2µM*
COc1cccc(-n2c(SCC(N)=O)nc3c([nH]c4ccccc43)c2=O)c1	13µM*	2%	-12%	14%	2%	1%
COc1ccc(-c2nc3cc(C)ccn3c2NC(=O)c2cccc(F)c2)cc1	14%	x	u	x	x	x
O=C(Nc1cccc(Br)c1)c1cc(-c2ccc3c(c2)OCCO3)on1	x	x	0.67µM*	x	x	x
CN1CCN(Cn2cc(/C=C/C(=O)c3ccccc3)c3ccccc32)CC1	27%	-4%	2.4µM*	u	2.8µM*	u
CC(=O)Nc1ccc2nc(-c3cccnc3)[nH]c2c1	-12%	-9%	u	2%	12%	0%
Cc1ccccc1Br	2%	x	x	x	x	x
FC(F)(Cl)c1nnc2ccc(Cl)nn12	-45%	3%	-2%	17%	-3%	-3%
COc1ccc(OC)c(NC(=O)Cn2c(C)nc3ccccc3c2=O)c1	x	0%	9.5µM*	u	19%	3.2µM*
O=C(NC(=S)Nc1ccccc1Cl)c1csnn1	7%	-2%	13µM*	2%	3%	5%
COc1ccc2nc(NC(=O)c3cnccn3)sc2c1	4µM*	-16%	3µM*	u	2.2µM*	3.2µM*
COc1ccc2oc(=Nc3ccccc3)c(-c3nc4ccccc4[nH]3)cc2c1	13µM*	-8%	6µM*	7.3µM*	u	u
